Screening results from PubChem.
Rows were chosen to be rich in hits. Some 6.5% of all compounds tested hit in one or more screens of this group.
FMDV antiviral = blocks foot and mouth disease virus. actives 1.2% (n = 410,000). AID 1159524. Potency, µM (doses to about 57.9 µM), for the others: top-dose activity change, negative = inhibition, usual class: inhibitors. FMDV antiviral cell-based qHTS; calls by dose curve; tested in HEK293T cells; note: read-out not given here; potency is the fitted concentration of half-maximal effect; nearly all actives have a fitted effect of over 45% in size
Marburg entry inh = Marburg virus entry inhibition; Marburg virus pseudotyped entry inhibition, cell reporter; Potency, µM (highest dose often 37.8 µM), for the others: top-dose activity change, negative = inhibition, usual class: inhibitors; actives 1.8% (n = 300,000); AID 540276; calls by dose curve; tested in HEK293 cells; note: potency is the fitted concentration of half-maximal effect
Vaccinia mCherry = vaccinia inhibition (mCherry reporter) | Vaccinia virus mCherry reporter infection, fluorescence | Potency, µM (series often up to 36.5 µM), without a hit: at the top dose activity change, negative = inhibition, usual class: inhibitors | actives 0.63% (n = 310,000) | AID 720579; calls by dose curve; tested in A549 cells; note: potency is the fitted concentration of half-maximal effect; nearly all actives have a fitted effect of over 35% in size
HCMV inh = blocks human cytomegalovirus replication; AID 1259415; HFF cells, HCMV-luciferase reporter, 72 h; stronger effect = lower value; activity change, negative = inhibition, % at 57.5 µM; actives 4.5% (n = 410,000); in the data active = activity change below about -60%; inconclusive = no clear call, values can overlap the other calls; inactive = above about -39%
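Luciferase read-out from HCMV-luciferase-infected HFFs (MOI 1 PFU/cell) 72 h post infection at 37C; compounds added after 16 h cell attachment; activity normalized between buffer-only basal and Salinomycin (10uM) inhibitor controls.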
Lassa entry inh = blocks Lassa virus binding to or entry into cells | Potency, µM (top dose mostly 37.9 µM), without a hit: at the top dose activity change, negative = inhibition, most hits filed as inhibitors | actives 1.2% (n = 300,000) | Lassa virus pseudotype entry inhibition, cell reporter | AID 540256; calls by dose curve; tested in HEK293 cells; note: potency is the fitted concentration of half-maximal effect; nearly all actives have a fitted effect of over 50% in size
VACV Venus inh = inhibitors of vaccinia virus (Venus reporter); Potency, µM (top dose mostly 36.5 µM), without a hit: at the highest dose activity change, negative = inhibition, usual class: inhibitors; actives 0.46% (n = 330,000); Vaccinia virus Venus reporter expression, fluorescence; AID 720580; calls by dose curve; tested in A549 cells; note: potency is the fitted concentration of half-maximal effect; nearly all actives have a fitted effect of over 30% in size
The depositor's hits bear a star; i = inactive; ? = inconclusive; . = no result given; [ ] = another dose, or the depositor's remark. % is set by controls: 0 for no effect and ±100 for the full control effect.

SMILES	FMDV antiviral	Marburg entry inh	Vaccinia mCherry	HCMV inh	Lassa entry inh	VACV Venus inh
C=CCN1C(=O)CC[C@@]23C1=NC(C(=O)OC)=C(C(=O)OC)[C@@H]2N(CC#CC)c1ccccc13	.	-20%[14.2 µM]	.	.	.	.
Cc1ccccc1CN1CCN(c2ccc(S(=O)(=O)N3CCCC3)cn2)CC1	?	?	-22%	-64*	?	-11%
CCC(C)Oc1cc(-c2ccnc(Nc3cccc(Cl)c3)n2)ccn1 (stereo not given)	-2%	.	?	-86*	.	?
CC(=O)NCc1cc(-c2nn(C)c(=O)c3ccccc23)ccc1C	-16%	10%	-9%	133	-3%	-7%
CCOc1ccc(N2CC(c3nc4ccccc4n3Cc3cccc(Cl)c3)CC2=O)cc1 (stereo not given)	-29%	-6%[46.1 µM]	-20%	10	-11%[46.1 µM]	-2%
Cc1ccc2c(c1)N=C(c1ccc(Cl)cc1)CO2	5%	?	?	-102*	-42%	?
CCN(Cc1ccc2c(c1)OCCO2)C(=O)CSc1nc(C)nc2sc(C)c(C)c12	32µM*	.	.	-38	.	.
C=C(C)C(=O)C=Cc1ccc(Br)cc1	.	6%[14.2 µM]	.	.	.	.
COc1ccc(-n2c(-c3ccc(Cl)cc3)c[n+]3c2CCc2ccccc2-3)cc1	?	11µM*	-22%	-99*	?	-13%
C=CCNc1cccc2c1S(=O)(=O)N[C@@H](Cc1ccccc1)CO2	.	.	.	-22	.	.
COCCNC(=S)N/N=C(\C)c1ccc(Cl)s1	0%	6%[46.1 µM]	8.9µM*	-29	-10%	-24%
O=c1oc2cc(OCc3c(F)cccc3Cl)ccc2cc1-c1ccccn1	-27%	2%	0%[1.46 µM]	10	?	-1%
CC(C)(C)NC(=O)CN1CCN(C(=O)CCl)CC1	?	?	?	-63*	?	2.5µM*
Cc1c2cnn(CC(=O)NCCN3CCOCC3)c(=O)c2c(C)n1Cc1ccc(F)cc1	0%	.	i	-72*	.	-4%
CN(C)S(=O)(=O)c1ccc(/C(O)=C2/C(=O)C(=O)N(Cc3cccnc3)C2c2ccncc2)cc1 (stereo not given)	4%	1%	.	-11	5%	.
CCOC(=O)CN(C(=O)CSc1nnc(-c2cccc(OC)c2)o1)c1ccc(F)cc1	-28%	7%	.	-26	?	.
Cc1ccc(S(=O)(=O)N2C[C@H]3C(=O)C[C@@H](c4ccccc4)N(S(=O)(=O)c4ccc(C)cc4)[C@H]3C[C@H]2c2ccc(Cl)cc2)cc1	-25%	.	-7%	-85*	.	-12%
COc1cc2cc(CNc3ccccc3)c(=O)n(CC(=O)Nc3ccc(C)c(Cl)c3)c2cc1OC	32%	.	-9%	61	1%[46.1 µM]	-1%
Cc1cc(C(=O)CSc2nc3ccc(Cl)cc3[nH]2)c(C)n1CC1CCCO1 (stereo not given)	14µM*	13µM*	?	-66*	?	-30%
Nc1nc(=S)c2[nH]c(=S)[nH]c2[nH]1	-3%	-2%[46.1 µM]	?	-12	-7%[46.1 µM]	-7%
COc1cc(/C=C/c2[nH]c(=O)[nH]c(=O)c2[N+](=O)[O-])ccc1OCCC(C)C	28µM*	-30%[46.1 µM]	-7%	-24	?	-4%
Clc1ccc(N2C[C@H]3CC[C@@H](C2)N3)nn1	.	-1%	.	.	.	.
CCN(CC)c1ccc(/C=N/NC(=O)c2c(Cl)cnn2C)c(O)c1	21%	1.1µM*	1.1µM*	-101*	21µM*	?
COc1cccc(/C=C2\SC(=S)N(CCC(=O)N3CCCCC3)C2=O)c1	13%	.	.	?	.	.
Cc1ccc2c(c1)C1CN(C)CCC1N2C(=S)NC(=O)c1ccc(Br)cc1 (stereo not given)	?	.	.	-62*	.	.
SMILES	FMDV antiviral	Marburg entry inh	Vaccinia mCherry	HCMV inh	Lassa entry inh	VACV Venus inh
COc1ccc(C=O)cc1COc1ccc([N+](=O)[O-])c(C)c1	0%	-23%[46.1 µM]	-3%	-22	31%[46.1 µM]	-7%
O=C(Nc1ccccc1)NN(C(=O)CCl)c1ccccc1	20µM*	?	?	-102*	?	?
CCCCCNC(=O)c1ccc(NS(=O)(=O)c2ccc3[nH]c(=O)[nH]c3c2)cc1	-9%	16%	i	-95*	-19%	-12%
CC(C)(C)OC(=O)N[C@H](Cc1ccccc1)C(=O)N1CCC[C@@H]1C(=O)O	-2%	.	.	-80*	.	.
O=C(CSc1ccc(F)cc1)N1CCC(c2nc3ccccc3s2)CC1	?	?	?	?	-11%	?
O=C(c1ccc(F)cc1)C1CCN(CCCn2c(=O)[nH]c3ccccc32)CC1	.	.	.	-33	.	.
